High-throughput results from PubChem.
RecA intein inh – Mtb RecA intein splicing inhibition; inhibition, % (concentration not given with the values); cell-free RecA intein splicing, fluorescence; P9WHJ3; 0.75% of 290,000 active; in the data active = inhibition above about 30%; inconclusive = no clear call, values can overlap the other calls
Mtb UGM inh – blocks M. tuberculosis UGM enzyme | P9WIQ1 | purified UGM, fluorescence polarization probe displacement | inhibition, % at 10 µM | 0.06% of 320,000 active | AID 504406; in the data active = inhibition above about 10%, passing the limit was not always enough; inconclusive = no clear call, values can overlap the other calls
Target sequence (P9WIQ1 whole entry, looked up): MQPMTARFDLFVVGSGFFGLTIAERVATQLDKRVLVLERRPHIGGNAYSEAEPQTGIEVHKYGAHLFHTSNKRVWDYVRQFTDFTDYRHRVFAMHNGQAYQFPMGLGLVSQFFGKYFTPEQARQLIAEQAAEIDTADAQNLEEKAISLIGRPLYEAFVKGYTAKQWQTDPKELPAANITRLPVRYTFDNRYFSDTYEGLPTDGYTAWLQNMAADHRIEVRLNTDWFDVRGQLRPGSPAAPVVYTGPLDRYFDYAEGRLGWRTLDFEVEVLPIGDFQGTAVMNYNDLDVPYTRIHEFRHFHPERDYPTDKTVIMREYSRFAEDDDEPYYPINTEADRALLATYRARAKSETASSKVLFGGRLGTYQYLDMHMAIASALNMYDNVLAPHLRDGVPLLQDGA
Mtb bLac sens – beta-lactam sensitization of Mtb H37Rv; M. tuberculosis H37Rv growth with meropenem, percent inhibition; inhibition, % at 25 µM; 0.27% of 330,000 active; call rule not given here;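 note: growth measured after seven days incubation then overnight dye step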
Rv3671c protease – Rv3671c (M. tuberculosis) protease inhibition; P9WHR9; inhibition, % at 5.96 µM; 0.048% of 320,000 active; in the data active = inhibition above about 38%;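 note: extracellular domain of Rv3671c used as enzyme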
GDH-TPI counter – GDH-TPI coupled enzyme inhibition counter-screen. 1.2% of 360,000 active. inhibition, % at 4.8 µM. AID 588335. GDH-TPI coupled enzyme counterscreen, NADH absorbance; in the data active = inhibition above about 30%
Mtb FBA inh – inhibits M. tuberculosis FBA enzyme. P9WQA3. purified M. tuberculosis FBA, fluorescence read-out. inhibition, % at 1 µM. 2.3% of 360,000 active. AID 588726; in the data active = inhibition above about 27%
Target sequence (P9WQA3 whole entry, looked up): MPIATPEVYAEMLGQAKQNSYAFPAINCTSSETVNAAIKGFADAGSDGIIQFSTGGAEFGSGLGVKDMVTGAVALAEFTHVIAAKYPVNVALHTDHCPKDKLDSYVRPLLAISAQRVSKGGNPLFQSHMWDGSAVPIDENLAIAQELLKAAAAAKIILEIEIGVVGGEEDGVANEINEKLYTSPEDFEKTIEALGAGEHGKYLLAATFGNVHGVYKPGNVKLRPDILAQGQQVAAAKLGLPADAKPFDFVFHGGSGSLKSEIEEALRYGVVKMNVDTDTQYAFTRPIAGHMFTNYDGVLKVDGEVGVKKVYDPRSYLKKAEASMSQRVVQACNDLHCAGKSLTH
Large screens that a line does not name were inactive. This is a sample that favours compounds with a hit; in the whole collection about 4% have one here.

COc1ccc2nc(SCC(=O)NN)cc(C)c2c1	RecA intein inh 41.9
C/C(=N\Nc1ccc(S(N)(=O)=O)cc1[N+](=O)[O-])c1ccco1	GDH-TPI counter 41.2
C/C(=N\NC(=O)c1ccc(Cl)cc1)c1cccs1	GDH-TPI counter 41.5 (no result: Mtb UGM inh, Mtb bLac sens, Rv3671c protease)
Cc1cnc2nc(-c3ccccc3)ccc2c1	none (no result: RecA intein inh, Mtb UGM inh, Mtb bLac sens, Rv3671c protease, GDH-TPI counter)
CC(C)OC(=O)c1cc(C(=O)c2cc(F)ccc2O)coc1=N	GDH-TPI counter 36
CCC(C(=O)Nc1ccsc1C(=O)OC)c1ccccc1 (stereo unspecified)	none
CCOC(=O)C1=C(C)N(C)C(=O)NC1c1c(O)ccc2ccccc12 (stereo unspecified)	none
Cc1cc(OCc2nn[nH]n2)c2c(C)c(CC(=O)O)c(=O)oc2c1	Mtb FBA inh active
c1ccc(N=Nc2ccc(C3=NCCO3)cc2)cc1	GDH-TPI counter 36 (no result: RecA intein inh, Mtb UGM inh, Mtb bLac sens, Rv3671c protease)
COc1ccc(NC(=O)C[C@H]2C(=O)N(CCc3ccccc3)C[C@@H]2Cc2ccccc2)cc1	none (no result: RecA intein inh, Mtb UGM inh, Mtb bLac sens, Rv3671c protease)
CC(=O)c1ccc(NS(=O)(=O)c2cccc3cccnc23)cc1	none (no result: RecA intein inh, Mtb UGM inh, Mtb bLac sens, Rv3671c protease)
N=c1c(C(=O)NCC2CCCO2)cc2c(=O)n3ccccc3nc2n1Cc1cccnc1 (stereo unspecified)	Mtb FBA inh active
Cc1onc(-c2c(F)cccc2Cl)c1C(=O)Nc1nnc(-c2ccccc2)s1	none
C=CCNC(=S)N/N=C/c1ccc(-c2cc(Cl)ccc2Cl)o1	none
Nc1ccc(-c2nc3ccccc3s2)cn1	Mtb FBA inh active
CC(=O)NC(c1ccccc1)c1nc(-c2ccccc2)cs1 (stereo unspecified)	none (no result: RecA intein inh, Mtb UGM inh, Mtb bLac sens, Rv3671c protease)
COc1ccccc1-c1nc(C#N)c(N2CCCCCC2)o1	Mtb FBA inh active
CC1=C(C(=O)N2CCCCCC2)CC(CC(=O)NCCCCc2ccccc2)C(=O)N1Cc1ccccc1 (stereo unspecified)	none (no result: RecA intein inh, Mtb UGM inh, Mtb bLac sens, Rv3671c protease, GDH-TPI counter)
CNC(=O)C1CCN(S(=O)(=O)c2c(C)noc2/C=C/N(C)C)CC1	GDH-TPI counter 35
Cc1cccc(-n2c(O)c(C=NC3CCS(=O)(=O)C3)c3ccccc3c2=O)c1 (stereo unspecified)	none
COc1ccc(NC(=O)CSc2nnc(-c3cnccn3)n2C)cc1OC	none
Cc1cc(N2CCOCC2)nc2ccc(NC(=O)CCC(=O)N3CCN(c4ccccc4)CC3)cc12	none
O=C(CN(C(=O)c1csnn1)c1ccccc1C(F)(F)F)NC1CCCCC1	none
N=c1c(C(=O)NCc2ccc(F)cc2)cc2c(=O)n3ccccc3nc2n1CCCN1CCOCC1	Mtb FBA inh 113 (no result: RecA intein inh)
CCOC(=O)N1CCN(C(=O)CS(=O)Cc2nc(-c3ccc(OC)c(OC)c3)oc2C)CC1 (stereo unspecified)	none
O=S(=O)(c1ccc2c(c1)CCCN2)N1CCCC1	none (no result: RecA intein inh)
COc1cc2cc(C(=O)N/N=C/c3ccccc3Cl)[nH]c2cc1OC	GDH-TPI counter 47
CCCCn1nc(-c2ccccc2)c2nc3ccccc3nc21	Mtb UGM inh 29 (no result: GDH-TPI counter, Mtb FBA inh)
CCS(=O)(=O)c1ccc(O)c(NC(=O)/C=C/c2ccc(Cl)cc2)c1	GDH-TPI counter 34
O=C(c1nnsc1S(=O)(=O)c1ccc(Cl)cc1)N1CCOCC1	none (no result: Mtb UGM inh, Mtb bLac sens, Rv3671c protease)
COc1ccc(/C=C(/NC(=O)c2ccccc2)C(=O)N/N=C/c2ccc3c(c2)OCO3)cc1OC	GDH-TPI counter 64.5 (no result: RecA intein inh, Mtb UGM inh, Mtb bLac sens, Rv3671c protease)
COc1ccc(CNc2ncc(-c3ccc(Cl)cc3)n2C)c(OC)c1OC	none
O=[N+]([O-])c1ccccc1OCCNCc1ccccc1	none
CCCn1nc(C(=O)Oc2ccc3c(C)cc(=O)oc3c2)c2ccccc2c1=O	Mtb FBA inh active
COc1ccc(NC(=O)CON=CC(=O)Nc2ccc(C)cc2)c(OC)c1	none (no result: RecA intein inh)
COc1cc(/C=N/NC(N)=S)ccc1OCC(=O)Nc1ccc(C)cc1	GDH-TPI counter 39.8
N=c1c(S(=O)(=O)c2ccc(Br)cc2)cc2c(=O)n3ccccc3nc2n1CCN1CCOCC1	Mtb FBA inh active (no result: RecA intein inh, Mtb UGM inh, Mtb bLac sens, Rv3671c protease)
N#CC(CC(=O)c1ccc(F)cc1)c1ccc2c(c1)OCO2 (stereo unspecified)	none
Cc1cccc(N=c2oc3cc(O)ccc3cc2C(N)=O)c1	Mtb FBA inh active
CC(=O)NN1C(=O)/C(=C\c2ccc(O)cc2)SC1=S	none
CCc1[nH]nc2c1C1(CCOC1C)C(C#N)=C(N)O2 (stereo unspecified)	none
O=C(NCC1CCCO1)C(c1cccs1)N(Cc1ccccc1)C(=O)c1ccc(-c2ccccc2)[nH]1 (stereo unspecified)	none
Cc1oc2c(O)c(O)ccc2c(=O)c1-c1cnn(-c2ccccc2)c1	none
COc1ccc2cc(C(N)=O)/c(=N\NC(=O)c3ccccc3)oc2c1	Mtb FBA inh 112.2
COc1ccc(-c2nc(C#N)c(N3CCc4ccccc4C3)o2)cc1OC	GDH-TPI counter 40.8, Mtb FBA inh 149.8
Cc1cc(C)cc(C(=O)/C=C2\NC(=O)CS2)c1	GDH-TPI counter 39
N#C/C(=C(/O)CSc1ccccc1C(=O)O)c1nc2ccccc2s1	Mtb UGM inh 14, GDH-TPI counter 73
CC(=O)N1CCc2cc(S(=O)(=O)NCCC(=O)N3CCc4ccccc4C3)ccc21	none
C=CCOc1ccc(/C(O)=C2\C(=O)C(=O)N(CCOC)C2c2cccnc2)cc1 (stereo unspecified)	GDH-TPI counter 34
CCOC(=O)c1c(N)n(C2CC(C)(C)NC(C)(C)C2)c2nc3ccccc3nc12	Mtb FBA inh 154.5
CCOc1ccc(C2OC34CCCCC3C(C#N)(C#N)C2(C#N)C(=N)O4)cc1OC (stereo unspecified)	Mtb FBA inh 75
CCC(CO)Nc1ccn2nc(-c3ccccc3)cc2n1 (stereo unspecified)	none (no result: RecA intein inh, Mtb UGM inh, Mtb bLac sens, Rv3671c protease)
O=c1c(Oc2ccccc2Br)c(C(F)(F)F)oc2c(CN3CCCC3)c(O)ccc12	none (no result: RecA intein inh)
O=C(N/N=C/c1ccc2c(c1)OCO2)/C(=C/c1ccc2c(c1)OCO2)NC(=O)c1ccccc1	GDH-TPI counter 54.8
Cc1cccc(Nc2nc(NCCCN3CCOCC3)nc(N)c2[N+](=O)[O-])c1	GDH-TPI counter 64
Cc1ccc2nc3c(cc(C#N)c(=O)n3-c3nccs3)c(=O)n2c1	Mtb FBA inh active
COc1ccccc1N(C(=O)c1snc(C(N)=O)c1N)C(C(=O)NCc1ccccc1)c1ccc(O)cc1 (stereo unspecified)	none (no result: Mtb UGM inh, Mtb bLac sens, Rv3671c protease)
CCOc1ccc(CCNC(=O)COC(=O)c2cc(OC)c(OC)cc2[N+](=O)[O-])cc1OCC	none
N#Cc1ccc(NC(=O)COc2ccc(-n3cnnn3)cc2)cc1	none (no result: RecA intein inh)
CC1(c2cccc(Br)c2)NC(=O)N(CC(=O)c2ccc3c(c2)OCO3)C1=O (stereo unspecified)	none (no result: RecA intein inh, Mtb UGM inh, Mtb bLac sens, Rv3671c protease)
COc1ccc(Nc2ccnc3ccccc23)cc1	GDH-TPI counter 32
O=[N+]([O-])c1ccc2[nH]c(O)c(N=NC3CS(=O)(=O)CC3O)c2c1 (stereo unspecified)	GDH-TPI counter 45
CC(C)(C)C(=O)Nc1cc(NC(=O)C(C)(C)C)cc(C(=O)Nc2c[nH]c(=O)[nH]c2=O)c1	none
Cc1ccc(S(=O)(=O)N2CCC(C(=O)NC3CC(C)(C)NC(C)(C)C3)CC2)cc1	none
CCN1CCN(CCCNC(=O)c2cn(CCOC)c(=O)c3c2c2ccccc2n3C)CC1	none
